These results are taken from PubChem BioAssay AID2289 (National Center for Advancing Translational Sciences (NCATS), 2010).

Among all 340,000 compounds or so, about 3,300 (0.97%) were called active. Roughly 9% stayed inconclusive and do not appear here. Calls come from the whole dose curve; as a rule, active = well fitted inhibition curve with a large enough effect; inconclusive = small, poorly fitted or top-dose-only effect, or effect the other way; inactive = flat fitted curve, though single readings scatter. The list shows a part of the results.
Potency is the fitted concentration of half-maximal effect.

This assay can be described thus: qHTS Assay for Modulators of miRNAs and/or Inhibitors of miR-21. Note: nearly all actives have a fitted effect of over 55% in size. The note with it: HeLa miR-21-FLuc reporter, luciferase luminescence, 48 h; actives lower the signal. Summed up:
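Compounds were titrated across several concentrations (up to approximately 40 uM) and incubated 48 hours with HeLa miR-21-FLuc reporter cells (miR-21 target sequence downstream of FLuc, endogenous miR-21). Readout was firefly luciferase luminescence after lytic detection reagent.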
On the technique in general: Quantitative high-throughput screening tests each substance at several concentrations.
For `Cc1[nH]c2ccccc2c1/C=N/Nc1cccc(C(=O)O)c1`, the Potency is 7.36 µM (active).

With `COc1cccc(N=Nc2c(N)[nH][nH]c2=O)c1`, the Potency is 7.36 µM (active).

As for `CC(=O)C(C)Oc1ccc2c3c(c(=O)oc2c1)CCCCC3` (centres undefined), the Potency was 2.93 µM (active).

As for `Fc1cccc(Cl)c1CNc1n[nH]c(-c2ccco2)n1`, the Potency is 7.36 µM (active).

Turning to `CCOc1cc(/C=C2\N=C3CCCCCN3C2=O)ccc1O`, the Potency was 14.7 µM (active).

Regarding `N/C(=N\NC(=O)Nc1ccccc1)c1ccccn1`, the Potency was 2.61 µM (active).

`O=C(NC12CC3CC(CC(C3)C1)C2)c1ccc(-c2cccc(Cl)c2)o1`: the Potency was 1.47 µM (active).

On to `CCOc1ccc(/C=N/N(C)c2ccccc2)cc1OC`, for which the Potency was 4.65 µM (active).

As for `O=C(Nc1cc(F)c(Br)cc1F)c1ccc(Cl)cc1`, the Potency was 3.29 µM (active).

In the case of `Cc1ccc(-c2cc(C(=O)NC3CCCC3)no2)cc1`, the Potency was 1.31 µM (active).

`ClC1(Cl)CC1CSc1nc2ccccc2[nH]1` (centres undefined): the Potency was 14.7 µM (active).

On to `Cc1csc2ncc(C(=O)NCCc3ccccc3)c(=O)n12`, for which the Potency was 16.5 µM (active).

As for `COc1ccc(COc2ccc3c(C)cc(=O)oc3c2)cc1`, the Potency is 2.33 µM (active).

For `C/C(=N\NC(=O)c1csc(C)c1C)c1ccc(C)s1`, the Potency was 13.1 µM (active).

Turning to `COc1ccc(-c2cc(C(=O)c3c(N)n(C)c(=O)n(C)c3=O)c3ccccc3n2)cc1OC`, the Potency was 4.65 µM (active).

Regarding `Cc1cc(NC(=O)CSc2nc3c(cc2C#N)CCCC3)no1`, the Potency is 1.47 µM (active).

Take `O=C1NC(c2ccccc2Cl)=N/C1=C/c1ccco1`: the Potency was 10.4 µM (active).

With `COc1cc(SC)ccc1C(=O)Nc1ccc(C)cc1C`, the Potency is 1.85 µM (active).

Turning to `COC(=O)Nc1nnc(/C=C/c2ccc(OC)cc2)s1`, the Potency was 4.14 µM (active).

Turning to `COc1cccc2cc(CC(=O)c3ccc(C)cc3C)c(=O)oc12`, the Potency was 11.7 µM (active).

As for `Cc1cnc(C(=O)Nc2ccc(C(C)C)cc2)cn1`, the Potency was 1.65 µM (active).

Regarding `COc1cc(SC)ccc1C(=O)Nc1ccc2ncccc2c1`, the Potency is 0.369 µM (active).

Take `CCN(CC)c1ccc(/C=C(/C#N)C(=O)NCc2ccccc2)o1`: the Potency is 10.4 µM (active).

`O=C(COc1ccccc1Cl)Nc1ccc2c(c1)OCO2`: the Potency was 1.85 µM (active).

On to `CCOC(=O)c1c(C)[nH]c(N=Nc2ccccc2)c1C`, for which the Potency was 7.36 µM (active).

Take `Cc1ccc(C(=O)Cc2nnc(C)s2)cc1`: the Potency was 4.14 µM (active).

Take `CC1(C)CC(=O)c2cnc(N3CCc4ccccc43)nc2C1`: the Potency was 1.85 µM (active).

For the molecule `Cc1ccc(-c2nc(-c3ccncc3)no2)cc1`, the Potency was 1.47 µM (active).

On to `O=[N+]([O-])c1cccc(-c2ccc(SCc3ccccn3)nn2)c1`, for which the Potency is 6.56 µM (active).

`O=C(NCC1CCCO1)c1cc(-c2ccccc2F)no1` (centres undefined): the Potency was 14.7 µM (active).

As to `O=C(COc1ccc(Cl)cc1Cl)c1ccc[nH]1`, the Potency was 10.4 µM (active).

On to `COc1ccccc1OCCCOc1ccc([N+](=O)[O-])cc1Cl`, for which the Potency is 7.36 µM (active).

On to `O=[N+]([O-])c1ccccc1/C=N/OCc1ccccc1`, for which the Potency is 14.7 µM (active).

As for `O=[N+]([O-])c1ccccc1CSc1nc2ccccc2o1`, the Potency was 14.7 µM (active).

In the case of `O=C1CCNc2ccc(-c3ccccc3)cc21`, the Potency is 6.56 µM (active).

For `CCCCOC(=O)Nc1ccc(N2CCOCC2)cc1`, the Potency was 7.36 µM (active).

Take `CN(C)/C=N/c1nc2ccc3c(c2s1)CCCC3`: the Potency was 2.33 µM (active).

Turning to `Cc1cc(N/N=C/c2ccccc2Br)nc2ccccc12`, the Potency was 13.1 µM (active).

For `Nc1nc(-c2ccc(Cl)cc2)nnc1-c1ccc(Br)cc1`, the Potency is 2.07 µM (active).

`O=c1oc2ccccc2cc1-c1ccccc1`: the Potency is 16.5 µM (active).

In the case of `Cc1ccc(Cn2cnc3nc4c(cc3c2=O)CC(C)CC4)cc1` (centres undefined), the Potency was 4.65 µM (active).

As for `CCSc1ccccc1C(=O)Nc1ccc(-c2nc3ccccc3s2)c(O)c1`, the Potency is 3.69 µM (active).

In the case of `CCN(CC)c1ccc(-c2nc3cnccc3n2C)cc1`, the Potency is 3.69 µM (active).

For the molecule `COc1ccc(OCCN2C(=O)c3cccc(N)c3C2=O)cc1`, the Potency is 14.7 µM (active).

`O=C(Nc1ccc(Br)cc1)c1ccc2ncsc2c1`: the Potency was 1.47 µM (active).

Turning to `Cc1ccc(O)c(-c2cc(-c3cccc(Br)c3)n[nH]2)c1`, the Potency was 6.56 µM (active).

Take `Clc1ccc2c(c1)C1OCCC1C(c1ccco1)N2` (centres undefined): the Potency was 6.56 µM (active).

As for `Brc1ccc(-c2nnc(Cc3ccccc3)o2)cc1`, the Potency is 13.1 µM (active).

For the molecule `O=C(COc1ccc2c(c1)CCC2)N1CCc2ccccc21`, the Potency is 3.29 µM (active).

`CCCNC(=O)c1cc(-c2ccc(OC)cc2)on1`: the Potency is 0.927 µM (active).

`Cc1cccc(NC(=O)c2ccc3c(c2)OCCO3)c1C`: the Potency was 4.65 µM (active).

Turning to `COc1ccc(NC(=O)n2ncc3cc(Cl)ccc32)cc1OC`, the Potency is 8.26 µM (active).

In the case of `Cc1occc1C(=O)NN=C1C2CC3CC(C2)CC1C3`, the Potency is 1.31 µM (active).

As to `Cc1cc(Cl)c2oc(C(=O)N(C)C(C)c3ccccn3)c(C)c2c1` (centres undefined), the Potency was 14.7 µM (active).

For the molecule `Cc1nnc(SCc2nc3ccccc3s2)n1-c1ccccc1`, the Potency is 16.5 µM (active).

As for `OC[C@H]1O[C@@H](n2cnc3c(Nc4ccccc4)ncnc32)[C@H](O)[C@@H]1O`, the Potency was 3.69 µM (active).

For the molecule `O=C(/C=C/c1ccco1)Nc1ccc(N2CCCC2)cc1`, the Potency is 1.65 µM (active).

`Cc1cc(/C=C\c2ccccc2)nc2ccccc12`: the Potency was 7.36 µM (active).

As to `O/N=C/c1ccc(OCc2ccccc2)c(Br)c1`, the Potency was 3.69 µM (active).

In the case of `Cc1ccc2nc3c(cc(S(=O)(=O)c4ccccc4)c(=N)n3Cc3ccco3)c(=O)n2c1`, the Potency is 5.85 µM (active).

Take `COc1cc2c(cc1NC(=O)Cc1ccc(C)cc1)oc1ccccc12`: the Potency was 9.27 µM (active).

`CCOc1ccc(N=C/C=C/c2ccccc2)c(O)c1`: the Potency is 3.29 µM (active).

In the case of `C#CCNC(=O)/C=C/c1ccc(C)cc1`, the Potency is 8.26 µM (active).

For `COc1cccc([C@@H]2Oc3ccc(OC)cc3C(=O)[C@H]2OC(=O)NCc2ccc3c(c2)OCO3)c1`, the Potency was 5.85 µM (active).

On to `Cc1cccc(-c2cc3nc(C)cc(C)n3n2)c1`, for which the Potency is 1.85 µM (active).

On to `COc1ccc(/C=N/Nc2ccccn2)cc1O`, for which the Potency was 7.36 µM (active).

`COc1ccc2oc(=O)c(-c3nc4ccccc4o3)cc2c1`: the Potency is 9.27 µM (active).

Consider `Cc1cccc(-n2ncc3c(NCCCn4ccnc4)ncnc32)c1`, for which the Potency is 10.4 µM (active).

Consider `Cc1ccc(CNc2ccc3c(c2)ncn3C(C)C)cc1`, for which the Potency is 3.29 µM (active).

`CCn1cnc2cc(NCc3ccc(Br)cc3)ccc21`: the Potency was 3.29 µM (active).

With `O=C(CNC(=O)c1ccco1)Nc1ccc(Br)cc1`, the Potency was 11.7 µM (active).

With `Cc1c(C(=O)N(CCO)Cc2ccccc2)oc2c(F)cccc12`, the Potency was 13.1 µM (active).

On to `N=c1cc(C2(O)CCCCC2)n2c(nc3ccccc32)s1`, for which the Potency was 0.185 µM (active).

On to `O=C(Nc1ccsc1C(=O)O)c1cccc(C(F)(F)F)c1`, for which the Potency is 7.36 µM (active).

For `CCn1cnc2cc(NCc3ccccc3Cl)ccc21`, the Potency was 11.7 µM (active).

Take `Cc1cc(C)n2nc(-c3ccc(Cl)cc3)cc2n1`: the Potency is 1.17 µM (active).

For `Nc1c(C(=O)N2CCCC2)sc2nc(-c3ccccc3)ccc12`, the Potency was 3.69 µM (active).

Consider `COc1ccccc1NC(=O)Nc1ccc(N2CCOCC2)cc1`, for which the Potency was 8.26 µM (active).

Regarding `O=C(O)c1ccc(/C=N/Nc2cccc(C(F)(F)F)c2)cc1`, the Potency is 7.36 µM (active).

`Nc1nc(N2CCN(C(=O)c3ccco3)CC2)nc2ccccc12`: the Potency is 14.7 µM (active).

As for `CCOC(=O)c1c(C)c(C(=O)NCCc2ccccc2)c(C)n1C`, the Potency was 11.7 µM (active).

In the case of `CCOC(=O)/C(C#N)=C/c1ccc(-c2ccccc2)o1`, the Potency is 18.5 µM (active).

With `O=C(O)c1cccc(N/N=C/c2cc(Br)cc(Br)c2O)c1`, the Potency was 5.21 µM (active).

On to `Cc1cc(-c2ccccc2)nc(-c2ccccc2)c1C`, for which the Potency was 7.36 µM (active).

`S=C(NNC(=S)Nc1ccccc1)Nc1ccccc1`: the Potency is 6.56 µM (active).

For `CCc1ccc(CNc2ccc3c(c2)ncn3C(C)(C)C)cc1`, the Potency is 5.85 µM (active).

As to `CCS(=O)(=O)N1Cc2ccccc2CC1C(=O)Nc1nc2ccc(F)cc2s1` (centres undefined), the Potency was 4.65 µM (active).

`Cc1ccc(/C=C2\SC(N3CCCC3)=NC2=O)cc1`: the Potency was 16.5 µM (active).

Consider `Cc1ccc(/C=N/n2c(C)nc3ccccc3c2=O)s1`, for which the Potency is 6.56 µM (active).

As for `O=C(COc1ccc(F)cc1)N1CCC(c2ccccc2)C1` (centres undefined), the Potency was 13.1 µM (active).

Turning to `CC(C)c1nn2c(=O)cc(COC(=O)c3cccs3)nc2s1`, the Potency was 8.26 µM (active).

On to `Cc1ccc2nc(-c3ccc(Cl)c(NC(=O)c4ccc5c(c4)OCCO5)c3)oc2c1`, for which the Potency was 7.36 µM (active).

On to `Cc1cccc(C)c1NC(=O)/C(C#N)=C/c1ccc(-c2ccc(C(=O)O)cc2)o1`, for which the Potency is 2.07 µM (active).

For the molecule `COc1ccc2nc(SCc3cccc(C)c3)nc(C)c2c1`, the Potency is 7.36 µM (active).

As to `COc1ccc(-c2csc(N3C(=O)CNC3=S)n2)cc1`, the Potency is 0.0585 µM (active).

On to `Cc1ccc(NC(=O)CNCc2cccs2)c(Br)c1`, for which the Potency is 14.7 µM (active).

`COc1ccc2c(c1)OC/C(=C/c1cccs1)C2=O`: the Potency is 5.85 µM (active).

For `Cc1ccc(NC(=O)C(=O)c2ccc(C)cc2)cc1`, the Potency was 2.93 µM (active).

Regarding `CCn1c(C)nc2cc(C(=O)NNC(=S)Nc3ccccc3Cl)ccc21`, the Potency was 7.36 µM (active).

With `COc1ccc(C2=NN(S(C)(=O)=O)C(c3cccs3)C2)cc1OC` (centres undefined), the Potency was 7.36 µM (active).

For the molecule `Cc1nnc(SCc2cccc3ccccc23)s1`, the Potency was 14.7 µM (active).

As to `Cc1cc(C)n2ncc(/C(N)=N/OC(=O)c3ccccc3F)c2n1`, the Potency is 1.85 µM (active).

For `CCOC(=O)c1sc(-c2ccccc2)cc1N`, the Potency was 3.98 µM (active).

For `Oc1ccc(-c2cn3ccccc3n2)cc1O`, the Potency was 3.29 µM (active).
